Whole data set: some 68,000 sequences, median “fluorescence intensity (a.u.)” near 9,100, cut for the highest 2% near 16,000. The entries come from a sample that favours the highest values as a whole.

The target of this test is OsWRKY34 (Oryza sativa, UniProt Q0JBA9 1-250). Nature of the test: protein-binding microarray (RPBM); PBS, 2% BSA, 51.3 ng/ul salmon testes DNA, 50 uM zinc acetate, 200 nM TF, 25 C, 1 h; high values mean tight binding. The following applies: protein: recombinant; tags: N-terminal polyhistidine and DsRed monomer fusion (pET32a); label: CyDye5-dUTP incorporated in the synthesized complementary strand; 3' TTTTT single-stranded linker to array surface; dsDNA, one strand shown. The gist of the method: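 Binding signal is reported as fluorescence intensity per feature (arbitrary units) from an Axon 4000B scanner. Incubation used 200 nM of each Ni–NTA-purified, N-terminally polyhistidine- and DsRed-fused transcription factor from E. coli BL21-CodonPlus on a double-stranded custom Agilent array for 1 h at 25 °C, with 50 µM zinc acetate in the buffer, followed by washing.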
OsWRKY34, sequence (Q0JBA9 entry or part of it): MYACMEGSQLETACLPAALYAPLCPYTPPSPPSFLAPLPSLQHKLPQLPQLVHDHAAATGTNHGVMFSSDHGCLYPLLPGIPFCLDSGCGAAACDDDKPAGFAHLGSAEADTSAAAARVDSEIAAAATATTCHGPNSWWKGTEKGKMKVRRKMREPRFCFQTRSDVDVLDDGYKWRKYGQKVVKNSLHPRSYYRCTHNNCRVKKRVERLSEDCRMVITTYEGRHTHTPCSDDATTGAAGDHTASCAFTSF
In the case of “CCACAACACCGCAACACACTGTCCTTGCTTCTTCATTGATCGGAGTCACCTAGTGCAG”, the binding signal was 8750 fluorescence intensity (a.u.).

As to “TTTTTTTCTCCTCATTATTCTTCTTTTCTTTCTCTATATTCGGAGTCACCTAGTGCAG”, the binding signal is 9180 fluorescence intensity (a.u.).

Regarding “CTAATTAGTACTGCAATTTTGGGTCCTTGGGTTGTTAGAACGGAGTCACCTAGTGCAG”, the binding signal is 16900 fluorescence intensity (a.u.).

For “GGTTGACCGTAGTCAACTCGCCACGTTGACTAGAACCGAGCGGAGTCACCTAGTGCAG”, the binding signal was 17900 fluorescence intensity (a.u.).

Regarding “TTTGTGTGTGTGTTGTTGGTCGGGTGGGGTCGCCGGCGCCCGGAGTCACCTAGTGCAG”, the binding signal was 20100 fluorescence intensity (a.u.).

Consider “CGTATCTGCTCTGTTTTTCATCTCCTGTCATTTGTCTAAACGGAGTCACCTAGTGCAG”, for which the binding signal is 18500 fluorescence intensity (a.u.).

Take “TATTCCTTTCATTGGGTTTGTGCGGGATGGCTGGTTGGTGCGGAGTCACCTAGTGCAG”: the binding signal was 18100 fluorescence intensity (a.u.).

Take “GTCTCCGCCATCGTTGTCGCCGTCGCCTCGCGCCACCACGCGGAGTCACCTAGTGCAG”: the binding signal was 8230 fluorescence intensity (a.u.).

Consider “ATTTTGGTACTACTCTATATTTTAGTTTGCAGCTTGTGCTCGGAGTCACCTAGTGCAG”, for which the binding signal was 10600 fluorescence intensity (a.u.).

For the sequence “GGTTGGTGGCGGTGGGCCGGTGGCGGCTCGGTGGCGGAGCCGGAGTCACCTAGTGCAG”, the binding signal is 10200 fluorescence intensity (a.u.).

For the sequence “CGCTTTTGCACAGTATTTTTATTTGCAGAGTTATGTTTGTCGGAGTCACCTAGTGCAG”, the binding signal is 8090 fluorescence intensity (a.u.).

As for “TTGCAGTATCCCGGTTGCCCACCTTTCATGGTCCATCACCCGGAGTCACCTAGTGCAG”, the binding signal is 8490 fluorescence intensity (a.u.).

For the sequence “ATCGAATGGTTGGTTCGGTTTGGTTTTGATTGATCGATATCGGAGTCACCTAGTGCAG”, the binding signal is 22300 fluorescence intensity (a.u.).

With “AGCTTAACACGCGCCACTTGCCCCTATTTAGCCGCGCCATCGGAGTCACCTAGTGCAG”, the binding signal was 9920 fluorescence intensity (a.u.).

In the case of “ACTAAGTGCGTGATTGTTTCAGATTTGTTTGGGTTGCGGTCGGAGTCACCTAGTGCAG”, the binding signal is 9410 fluorescence intensity (a.u.).

On to “GAGTGGGTGTGGGTTTTCTAGTGGGCAGATTTAGTTTTAACGGAGTCACCTAGTGCAG”, for which the binding signal was 17200 fluorescence intensity (a.u.).

With “GACAACGGTCAAATATGTGCTAAAAAGTCAACGGTATCAACGGAGTCACCTAGTGCAG”, the binding signal was 11600 fluorescence intensity (a.u.).

Consider “GCAACGCCGCCGTTTTCTTCGCCTCTCACAGAGACGACTCCGGAGTCACCTAGTGCAG”, for which the binding signal is 9200 fluorescence intensity (a.u.).

On to “ATACTTCCTTTCTGTTTCCAGTGTCTCTCTTCATGCACTCCGGAGTCACCTAGTGCAG”, for which the binding signal is 10700 fluorescence intensity (a.u.).

As for “ACCATGTTGACTTTTTGCACATTTATAGAATCTTTTGGTACGGAGTCACCTAGTGCAG”, the binding signal was 21800 fluorescence intensity (a.u.).

As to “TCCTTCCATCTCTCTGCTCACTTCACTTCACCTTCCAATGCGGAGTCACCTAGTGCAG”, the binding signal was 9020 fluorescence intensity (a.u.).

Regarding “TTCTGAATGTGATTGAATTAATTGGACTTGCGTTGACCTTCGGAGTCACCTAGTGCAG”, the binding signal was 11700 fluorescence intensity (a.u.).

As for “TGTGTGAGATTTTTGCATGTTTTTGTTGTGTTTGTTCATACGGAGTCACCTAGTGCAG”, the binding signal is 8580 fluorescence intensity (a.u.).

With “ACCATTGATTTTTCAGTACGTGTTTGACCATTCGTCTTATCGGAGTCACCTAGTGCAG”, the binding signal is 13300 fluorescence intensity (a.u.).

In the case of “ACCTACTCACAATCACAGAATCACATCATAACATTATTGTCGGAGTCACCTAGTGCAG”, the binding signal is 9160 fluorescence intensity (a.u.).

As to “CGTTTTTGCTCGGGTGGGCTGGGTTAGGGACTCATCTGCACGGAGTCACCTAGTGCAG”, the binding signal was 23800 fluorescence intensity (a.u.).

As for “TTTTTGTGTGTGTGCTGTGTTCTTGGGTTTCTTGGCAATGCGGAGTCACCTAGTGCAG”, the binding signal was 8650 fluorescence intensity (a.u.).

Turning to “TATGATATGTGTGCCTCAGTTGTTGTGCTTGCTGATGTGTCGGAGTCACCTAGTGCAG”, the binding signal is 9730 fluorescence intensity (a.u.).

With “TCCGCCGCCGTCTCCGCCGCCTCCAGCCATCGATCCCGGCCGGAGTCACCTAGTGCAG”, the binding signal was 8250 fluorescence intensity (a.u.).

Take “AGTTGGCTATAATATATTTCTTCTCTCTCTATCTCTCATTCGGAGTCACCTAGTGCAG”: the binding signal is 17700 fluorescence intensity (a.u.).

For the sequence “TACATTACTTCATATTTTTTTCTGTTTGTGATTTCTATTTCGGAGTCACCTAGTGCAG”, the binding signal was 9740 fluorescence intensity (a.u.).

In the case of “TAGTTTTCTCATGTTCATCAATTTAAATACCTAACAATACCGGAGTCACCTAGTGCAG”, the binding signal was 8180 fluorescence intensity (a.u.).

As to “AGGTGGAGGCGCCGGTGTGGGTGGTGGAGCGGGAGGAGGTCGGAGTCACCTAGTGCAG”, the binding signal is 8610 fluorescence intensity (a.u.).

Take “CTTTGGCTTCTTGCCTACCGCGTTCTTGGTGATCGTTGGTCGGAGTCACCTAGTGCAG”: the binding signal is 8270 fluorescence intensity (a.u.).

For the sequence “CGGCGTCTCTACCTCTACGAATCAGGTCAGGCTTCGATCCCGGAGTCACCTAGTGCAG”, the binding signal was 8380 fluorescence intensity (a.u.).

Turning to “TCTTTCATACGGAATTCCTTTTCATTATTGGATGCCAGCTCGGAGTCACCTAGTGCAG”, the binding signal was 9330 fluorescence intensity (a.u.).

In the case of “AAGGTATGGTTCTTCATTCTTGTCATTTTCTTTTGCAGCACGGAGTCACCTAGTGCAG”, the binding signal was 8220 fluorescence intensity (a.u.).

With “CCCAAAGTATTGATCGTTTTTGTTTATCATTTTGCTGGATCGGAGTCACCTAGTGCAG”, the binding signal was 10300 fluorescence intensity (a.u.).

“GTGGGTTGGGCCAAAGAAAGGTAGGCTGAGTGGAGGGATGCGGAGTCACCTAGTGCAG”: the binding signal is 10400 fluorescence intensity (a.u.).

Take “ATATTACTGGTGTTTACTTGCTTTTCTTTTTTTAAAAAAACGGAGTCACCTAGTGCAG”: the binding signal was 9160 fluorescence intensity (a.u.).

Turning to “CTCTCCTCTCATCTCATCTCATCTCCAAGGCTGGTCTTTACGGAGTCACCTAGTGCAG”, the binding signal is 8320 fluorescence intensity (a.u.).

As for “GGCAGATGTGGACGGAGGGAGGGAGGGAGGGAGAGGGGCACGGAGTCACCTAGTGCAG”, the binding signal is 17100 fluorescence intensity (a.u.).

On to “ATTGACTTTTTTAAAAATGTTTGACCATTCGTCTTATTCACGGAGTCACCTAGTGCAG”, for which the binding signal is 9010 fluorescence intensity (a.u.).

Take “ACAATTAACACACGTAAACACTATCTGCTATTGTAAAAAACGGAGTCACCTAGTGCAG”: the binding signal was 8460 fluorescence intensity (a.u.).

As for “CATCTTCGTCCTTTAAATTTGTTTTATTTTAAATCCTCTACGGAGTCACCTAGTGCAG”, the binding signal is 8400 fluorescence intensity (a.u.).

In the case of “ATCCCAAACACTCTCGCCTCGTCTCCTCTCACACCACACGCGGAGTCACCTAGTGCAG”, the binding signal is 10500 fluorescence intensity (a.u.).

Turning to “TATATCTATATGCCATATCATCTGTCTATCCTTTGTAAAGCGGAGTCACCTAGTGCAG”, the binding signal is 8740 fluorescence intensity (a.u.).

The values are drawn from article PMC7819943, “Rice protein-binding microarrays: a tool to detect cis-acting elements near promoter regions in rice”.
